Experimental findings from PubChem BioAssay (NCATS) are described below.

Results filed as inconclusive are left out. The source made the active and inactive calls. Calls follow the shape of the dose curve; as a rule, active = well fitted inhibition curve with a large enough effect; inconclusive = small, poorly fitted or top-dose-only effect; inactive = flat fitted curve, though single readings scatter. Where a SMILES comes first, the peptide text is derived from it. [ ]: non-standard residue; d: D form. Ala(indol-2-yl) = N[C@@H](Cc1cc2ccccc2[nH]1)C(=O)O; Aib = CC(C)(N)C(=O)O
% is scaled to controls: 0 for no effect and ±100 for the full control effect; potency is read from the fitted curve at half-maximal effect.

The experiment concerns HEK293. The experiment is described as follows: Cytotoxic Profiling of Annotated Libraries Using Quantitative High-Throughput Screening (AID 1296008). Also: nearly all actives have a fitted effect of over 60% in size. The following applies: Five cell lines viability, CellTiter-Glo ATP luminescence, 48-72 h; max response: stronger effect = lower value. A digest of the protocol:
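Cytotoxicity was measured as CellTiter-Glo ATP luminescence, read after 10 min at room temperature. Compound treatment of the cells lasted 48 or 72 hr at 37 degrees Celsius in a qHTS format.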
On the technique in general: ATP-based viability assays read luminescence as a measure of living cells.
For `O=C(OC[C@H]1O[C@@H](Oc2ccc(O)cc2CO)[C@H](O)[C@@H](O)[C@@H]1O)c1ccccc1`, the max response is 0.485% (inactive). On to `CC(=O)O[C@@H]1[C@@H](O)[C@H]2O[C@@H]3C=C(C)[C@@H](O)C[C@]3(CO)[C@]1(C)[C@]21CO1`, for which the Potency is 321 nM (active). Same read-out and setting: as for `COc1cc2c(c(OC)c1OC)-c1ccc(SC)c(=O)cc1[C@@H](NC(C)=O)CC2`, the figure is 8.2 nM (active). For `CC(C)(NC(=O)[C@@H](N)Cc1ccc(O)cc1)C(=O)N[C@@H](Cc1cc2ccccc2[nH]1)C(=O)N[C@@H](Cc1ccccc1)C(=O)O` (H-Y[Aib][Ala(indol-2-yl)]F-OH), the max response is -3.45% (inactive). As for `C=C1[C@@H](C)[C@H]2[C@H](Cc3ccccc3)NC(=O)[C@]23[C@H](OC(C)=O)/C=C/[C@](C)(O)C(=O)[C@@H](C)C/C=C/[C@H]3[C@@H]1O`, the Potency was 731 nM (active). With `COc1ccc2c3c([nH]c2c1)C(C=C(C)C)N1C(=O)C2CCCN2C(=O)C1C3` (stereo not drawn), the max response is -10.4% (inactive). As for `C[C@@H]1C[C@@H](O)[C@]2(O)O[C@@H]3C[C@@]4(C=O)C(CC[C@@H]5C4CC[C@]4(C)[C@@](O)(C6=CC(=O)OC6)CC[C@]54O)C[C@H]3OC2O1` (stereo partly drawn), the Potency is 1120 nM (active).

For `CC(=O)OC[C@]12C[C@H](OC(=O)CC(C)C)C(C)=C[C@H]1O[C@@H]1[C@H](O)[C@@H](OC(C)=O)[C@@]2(C)[C@@]12CO2`, the Potency is 22.4 nM (active). Regarding `CC[C@H](C)[C@H](NC(=O)[C@H]1CCCCN1C)C(=O)N(COC(=O)CC(C)C)[C@H](C[C@@H](OC(C)=O)c1nc(C(=O)N[C@@H](Cc2ccc(O)cc2)C[C@H](C)C(=O)O)cs1)C(C)C`, the Potency was 0.4 nM (active). Same read-out and setting: to `CN[C@@H]1C[C@H]2O[C@@](C)([C@@H]1OC)n1c3ccccc3c3c4c(c5c6ccccc6n2c5c31)C(=O)NC4` belongs 231 nM (active); to `CC1=C[C@H]2O[C@@H]3C[C@H]4OC(=O)/C=C/C=C/C(=O)OCC/C(C)=C/C(=O)OC[C@@]2(CC1)[C@]4(C)[C@]31CO1`, 8 nM (active). Still for that read-out and setting: to `CC(=O)OC[C@]12C[C@H](OC(=O)CC(C)C)C(C)=C[C@H]1O[C@@H]1[C@H](O)[C@@H](O)[C@@]2(C)[C@]12CO2` belongs 25.2 nM (active); to `CC(=O)OC[C@]12C[C@H](OC(=O)CC(C)C)C(C)=C[C@H]1O[C@@H]1[C@H](O)C[C@@]2(C)[C@]12CO2`, 563 nM (active).

`COC1CC(O[C@H]2CC[C@]3(C)C4CC[C@]5(C)[C@@H](C6=CC(=O)OC6)[C@@H](OC(C)=O)C[C@]5(O)C4CC[C@@H]3C2)OC(C)C1O[C@@H]1O[C@H](CO)[C@@H](O)[C@H](O)[C@H]1O` (stereo partly drawn): the Potency is 485 nM (active). As to `Cc1c(Cl)c(OCC(=O)N2CCN(C)CC2)nc2sc(C(=O)NC3CC3)c(N)c12`, the max response is -7.33% (inactive). Consider `CO[C@H]1[C@H](O)[C@H](O[C@H]2CC[C@]3(C=O)C4CC[C@]5(C)[C@H](C6=CC(=O)OC6)CC[C@]5(O)C4CC[C@@H]3C2)O[C@@H](C)[C@@H]1O` (stereo partly drawn), for which the Potency was 50.2 nM (active).

Regarding `C[C@H]1O[C@@H](O[C@H]2CC[C@]3(C=O)C4CC[C@]5(C)[C@@H](C6=CC(=O)OC6)CC[C@]5(O)[C@@H]4CC[C@]3(O)C2)C[C@@H](O)[C@@H]1O` (stereo partly drawn), the Potency is 25.2 nM (active).

On to `COC1CC(O[C@H]2CC[C@]3(C=O)C4CC[C@]5(C)[C@@H](C6=CC(=O)OC6)CC[C@]5(O)[C@@H]4CC[C@@H]3C2)OC(C)C1O[C@@H]1O[C@H](CO)[C@@H](O[C@@H]2O[C@H](CO)[C@@H](O)[C@H](O)[C@H]2O)[C@H](O)[C@H]1O` (stereo partly drawn), for which the Potency was 219 nM (active).

For `C[C@]12CC[C@H](O)C[C@H]1CC[C@@H]1[C@@H]2[C@H](O)C[C@]2(C)[C@@H](c3ccc(=O)oc3)CC[C@]12O`, the Potency is 36.6 nM (active). On to `C[C@H]1O[C@@H](O[C@H]2CC[C@]3(CO)C4CC[C@]5(C)[C@@H](C6=CC(=O)OC6)CC[C@]5(O)[C@@H]4CC[C@H]3C2)[C@H](O)[C@H](O)[C@@H]1O[C@@H]1O[C@H](CO)[C@@H](O)[C@H](O)[C@H]1O` (stereo partly drawn), for which the Potency is 1530 nM (active). Take `CC1=C[C@H]2O[C@@H]3[C@H](O)[C@@H](O)[C@](C)([C@@]2(CO)C[C@@H]1O)[C@]31CO1`: the Potency was 1300 nM (active).

Regarding `C[C@H]1O[C@@H](n2cnc3c(N)ncnc32)C[C@@H]1O`, the max response is 0.909% (inactive). With `OCc1nnc2n1-c1ccc(Cl)cc1C(c1ccccc1Cl)=NC2`, the max response was -7.41% (inactive).
